High-throughput results from PubChem BioAssay.
Many of the other results were omitted from the sample, so hits are more common in it than they were.
NS1 inh: qHTS Assay for Inhibitors of Influenza NS1 Protein Function; hit rate 0.4% among 270,000; Potency, µM (top dose mostly 46.1 µM), without a hit: top-dose activity, positive = more growth; calls by dose curve; also: actives are rising curves; nearly all actives have a fitted effect of over 50% in size
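Growth recovery, yeast-based: influenza A NS1 expressed in S. cerevisiae causes slow growth, and suppressors are detected by OD600. The parent strain without NS1 is used as positive control.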
Cruzain inh Det: qHTS Assay for Promiscuous and Specific Inhibitors of Cruzain (with detergent) | purified cruzain, Z-FR-AMC fluorescence, 0.01% Triton | Potency, µM, for inactives: max response, negative = inhibition, actives largely listed as inhibitors | hit rate 0.43% among 200,000 | AID 1478, 2009;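 also: plate controls were neutral wells for no effect and buffer without enzyme for full effect; nearly all actives have a fitted effect of over 40% in size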
Target sequence (P25779 123-467 limits assumed): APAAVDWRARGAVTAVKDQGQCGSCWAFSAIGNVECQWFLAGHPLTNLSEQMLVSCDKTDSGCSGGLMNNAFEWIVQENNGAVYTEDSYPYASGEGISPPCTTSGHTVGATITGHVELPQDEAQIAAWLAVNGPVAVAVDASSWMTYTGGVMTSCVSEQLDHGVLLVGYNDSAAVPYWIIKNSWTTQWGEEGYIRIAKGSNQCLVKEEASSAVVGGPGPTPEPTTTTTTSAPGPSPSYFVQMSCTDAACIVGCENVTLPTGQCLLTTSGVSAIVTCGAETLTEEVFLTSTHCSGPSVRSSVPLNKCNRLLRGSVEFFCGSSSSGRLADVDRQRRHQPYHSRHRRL
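Steps: dispense cruzain (1.5 nM final) in acetate buffer pH 5.5 with DTT and 0.01% Triton X-100; pin-transfer compounds; incubate 15 min RT; add Z-FR-AMC (2 uM final); read fluorescence every 30 s, using the 60 s intensity change.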
Cruzain noTriton: qHTS Assay for Promiscuous and Specific Inhibitors of Cruzain (without detergent); Cruzipain (Trypanosoma cruzi), P25779; purified cruzain, Z-FR-AMC fluorescence, no detergent; Potency, µM, inactives show max response, negative = inhibition, actives largely listed as inhibitors; hit rate 2.3% among 200,000;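 also: plate controls were enzyme without inhibitor for no effect and buffer without enzyme for full effect; nearly all actives have a fitted effect of over 40% in size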
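Detergent-free condition (0.00005% Triton X-100) in acetate buffer pH 5.5 with DTT. 1.5 nM enzyme and compound were pre-mixed 15 min, then 2 uM Z-FR-AMC substrate added; reaction progress from fluorescence change between first and third reads (60 s).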
* hit, by the source's call; ? = inconclusive; . = no result given. Unless noted, calls follow the shape of the dose curve; as a rule, active = well fitted curve in the direction sought with a large enough effect; inconclusive = small, poorly fitted or top-dose-only effect, or another doubt; inactive = no such curve, though single readings can be large; an effect the other way counts as inactive or inconclusive. Potency is read from the fitted curve at half-maximal effect.

SMILES	NS1 inh	Cruzain inh Det	Cruzain noTriton
CCOC(=O)Cn1c(=NC(=O)C2CC2)sc2c(C)cc(C)cc21	-3%	.	.
O=c1cc(-c2ccccc2)c2cc(Cl)c(O)c(CN3CCOCC3)c2o1	4%	.	.
Cc1occc1C(=O)N/N=C/c1c[nH]c2ccccc12	-8%	-4%	14%
O=C(CCC(=O)Nc1ccccc1Cl)NNS(=O)(=O)c1ccc(Cl)cc1	6%	.	.
COc1cc(Cl)c(C)cc1NC(=O)c1ccc2c(c1)OCO2	22%	.	.
COc1cccc(/C=N/n2nnnc2N)c1	1%	.	.
Cc1ccc(CCNC(=O)c2c[nH]c3ccc(S(=O)(=O)Nc4ccc(C)cc4C)cc3c2=O)cc1	.	3%	?
COC(=O)c1ccccc1NC(=O)Cc1nc(-c2ccccc2)sc1-c1ccc(C)cc1	6%	-4%	25µM*
O=C(NCCc1ccc(Cl)cc1)c1ccc2c(c1)N(Cc1ccccc1)C(=O)CS2	.	0%	32µM*
CC1=NN(c2ccccc2)C(=O)/C1=C/c1c(O)n(-c2ccc(F)c(Cl)c2)[nH]c1=O	-6%	22µM*	-6%
Cc1cc(C(=O)COC(=O)C2=COCCO2)c(C)n1-c1ccc2c(c1)OCO2	-8%	-3%	-14%
O=C(CSc1ccc(F)cc1)Nc1ccc(N2CCOCC2)cc1	-17%	.	.
Cc1sc(NC(=O)Cc2ccc3c(c2)OCO3)nc1-c1ccc2c(c1)CCN2C(=O)c1cccc(F)c1	?	-1%	7.9µM*
CCCC(=O)N(Cc1cc2ccccc2[nH]c1=O)c1ccccc1OC	5%	-1%	9%
CCn1cnc2scc(-c3ccccc3)c2c1=O	-30%	4%	-11%
CCOc1ccc(NC(=O)COC(=O)c2ccc3c(c2)C(=O)N(CCc2ccccc2)C3=O)cc1	-5%	-3%	?
COc1cccc(CN2C(=O)C3(SCC(=O)N3c3ccc(C(C)C)cc3)c3ccccc32)c1 (stereo not given)	.	-6%	?
Cc1cc(C)c2oc(-c3ccc(NC(=O)c4cc(Br)ccc4Cl)cc3)nc2c1	.	-1%	2.5µM*
Cc1nc(NC(=O)CC(C)C)sc1-c1csc(Nc2ccc(Cl)cc2Cl)n1	?	-1%	16µM*
Cc1c(C)c2cc(Cl)c(O)c(CN(C)C)c2oc1=O	-17%	32µM*	?
O=C(c1cccnc1)N1CCN(S(=O)(=O)c2ccc3ccccc3c2)CC1	1%	4%	13%
Cc1c([N+](=O)[O-])cc(C(=O)Oc2ccc(Br)cc2C(=S)N2CCCCC2)cc1[N+](=O)[O-]	-6%	-2%	25µM*
CCCC(C)C(=O)Nc1cc([N+](=O)[O-])ccc1F (stereo not given)	13%	-1%	-1%
Cc1cccc(NC(=O)/C=C/c2ccc([N+](=O)[O-])s2)c1	6%	-4%	?
COc1cc(OC)c2c(-c3cccc(-c4ccc(CO)cc4)c3)cc(=O)oc2c1	.	-1%	3%
SMILES	NS1 inh	Cruzain inh Det	Cruzain noTriton
O=C(Cn1nnc(-c2cccc(C(F)(F)F)c2)n1)NC(=O)NCc1ccco1	0%	5%	16µM*
COC(=O)c1ccc(NC(=O)CSc2nnc(COc3c(C)cccc3C)o2)cc1	3%	5%	25µM*
O=C(CCC1CCCC1)Nc1nnc(-c2ccc3c(c2)OCO3)s1	7%	0%	10µM*
Cc1sc2ncnc(SCC(=O)NC3CCCC3)c2c1C	10%	.	.
CCCn1c(SCC(=O)c2cc(OC)ccc2OC)nnc1-c1ccco1	-8%	-3%	?
CCOC(=O)c1cc(-c2ccccc2)n(-c2cccc(C(=O)Nc3cccc(F)c3)c2)c1C	.	-1%	10µM*
CCc1cccc(C)c1NC(=O)CSc1nc2ccc(N3C(=O)c4ccccc4C3=O)cc2s1	8%	5%	?
O=c1[nH]c(CN2CCN(c3ccccc3)CC2)nc2scc(-c3ccccc3)c12	0%	-3%	?
C=CCn1c(-c2cccc(Cl)c2)n[nH]c1=S	-41%	-6%	12%
COc1ccc(-n2c(=S)[nH]c3cc(C(=O)NCc4ccccc4OC)ccc3c2=O)c(OC)c1	11%	.	.
O=C(NCCc1ccccc1)c1ccc2c(c1)N(Cc1ccccc1F)C(=O)c1ccccc1S2=O (stereo not given)	.	1%	?
O=C(c1ccco1)N1CCN(C(=O)c2cc(-c3ccncc3)nc3ccc(Br)cc23)CC1	-64%	.	.
CCOC(=O)NCc1ccc2c(c1)cc(C)n2C	16%	1%	9%
Cc1cc(C)nc(N/N=C/C=C/c2ccccc2)n1	-9%	-7%	-3%
Cc1ccc(-c2nc3ccccc3o2)cc1NC(=S)NC(=O)c1cc2ccccc2o1	?	-1%	6.3µM*
CCOC(=O)c1cnn(-c2ccc(C(=O)Nc3ccc(OC(F)(F)F)cc3)cc2)c1N	.	0%	-21%
Cc1nonc1C(=O)N1CCCC(N2CCN(c3ccc(F)cc3)CC2)C1 (stereo not given)	-7%	.	.
Cc1ccc(-c2cn(-c3ccc(Cl)cc3)c(S(=O)(=O)CC(=O)Nc3ccccc3)n2)cc1	.	-18%	16µM*
CC1CCN(C2(O)C(=O)Nc3ccc(Cl)cc32)CC1 (stereo not given)	3%	.	.
COc1ccc(CCn2c(N)c(S(=O)(=O)c3cccs3)c3nc4ccccc4nc32)cc1OC	-36%	-10%	-3%
O=S(=O)(c1cccc(Cl)c1)c1nnn2c1nc(NC1CCCCCC1)c1sccc12	.	2%	?
Cc1c(-c2nc(-c3ccccc3)no2)nnn1-c1ccc(F)c(Cl)c1	.	4%	-1%
COc1ccc(/C=C2\SC(=S)N(NC(=O)c3csc4c3CCCC4)C2=O)cc1	0%	2%	7.9µM*
Cc1ccc(C2C(/C=C3/SC(=S)NC3=O)=C(c3cccs3)Oc3ccccc32)cc1 (stereo not given)	12%	-2%	7.9µM*
C=CCn1c(=O)c2ccc(C(=O)NCc3ccccc3)cc2n(Cc2ccccc2Cl)c1=O	7%	2%	25µM*
SMILES	NS1 inh	Cruzain inh Det	Cruzain noTriton
O=C1C=C(Nc2ccc(Cl)cc2)C(=O)N1c1ccc(Cl)cc1	29%	1%	6.3µM*
Cn1cc(/C=N/n2cnc3scc(-c4ccc(Cl)cc4)c3c2=O)c2ccccc21	-1%	-4%	25µM*
Cc1ccc(C(=O)NCCc2sc(C)nc2C)cc1	-7%	25µM*	?
Cc1ccc(-n2c(=S)[nH]c3c(oc4ccccc43)c2=O)cc1	22%	-13%	-6%
COc1ccc(C(=O)n2nc(-c3ccco3)nc2N)cc1	1%	-4%	-5%
O=C(C(=O)N1CCN(c2ccccc2)CC1)c1c[nH]c2ccccc12	-9%	.	.
CCOCCCNC(=O)Cc1ccc(Br)cc1	14%	2%	-6%
CCc1c(C)c2cc(Cl)c(O)c(CN(C)C)c2oc1=O	11%	?	?
Cc1ccc(NC(=O)/C(=C/C=C/c2ccccc2)NC(=O)c2ccccc2)cc1	1%	-3%	?
CCOC(=O)c1cc(-c2ccccc2)n(-c2cccc(C(=O)N(C)c3ccc(C)cc3)c2)c1C	.	-4%	-4%
CCCN1CCN(C(=O)c2ccc(CS(=O)c3ccc(F)cc3)o2)CC1 (stereo not given)	7%	.	.
